The values that follow come from PubChem BioAssay.

In assay [1] the test system is PRMT1 (protein arginine N-methyltransferase 1). Kind of assay: PRMT1 binders on small-molecule microarrays, primary screen, biochemical, small-molecule microarray, 635 nm fluorescence (AID 1088).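 Note: binding of Prmt1 protein to compounds spotted on small-molecule microarray slides.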 As to conditions: small-molecule microarray binding, higher = more signal.
A short description of assay [2]: yeast growth modulation, basal conditions, primary screen, YJM789 clinical isolate, OD600, 24 h (AID 1089).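 Note: growth of clinical yeast isolate S. cerevisiae YJM 789 seeded 1000 cells per well; test concentration not given here.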 As to conditions: S. cerevisiae YJM789 growth, higher = more signal, called active from +8 up or from −8 down.
Assay [3] in a line: fission yeast growth modulation, primary screen, strain 972, OD600, 24 h, no modulator (AID 1090).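 Note: basal condition with compound alone and no growth modifier present; test concentration not given here.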 As to conditions: S. pombe 972 growth, higher = more signal, called active from +8 up or from −8 down.
Assay [4] in a line: S. cerevisiae growth modulation with rapamycin, primary screen, strain BY4716, OD600, 96 h (AID 1091). Note: test concentration not given here. Particulars: higher = more signal, called active from +8 up or from −8 down.
The target in assay [5] is Torsin-1A-interacting protein 2 (Homo sapiens) (UniProt Q8NFQ8). Kind of assay: LULL1 binders on small-molecule microarray, primary screen, cell lysate, human LULL1 lysate, 635/667 nm fluorescence (AID 1092).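 Note: probe is lysate of COS7 cells overexpressing human LULL1; score merges per-feature 667 nm fluorescence with signal-to-noise.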 As to conditions: hLULL1 lysate binding, 635 nm fluorescence, higher = more signal.
Torsin-1A-interacting protein 2 (Homo sapiens), sequence (Q8NFQ8 whole entry, looked up): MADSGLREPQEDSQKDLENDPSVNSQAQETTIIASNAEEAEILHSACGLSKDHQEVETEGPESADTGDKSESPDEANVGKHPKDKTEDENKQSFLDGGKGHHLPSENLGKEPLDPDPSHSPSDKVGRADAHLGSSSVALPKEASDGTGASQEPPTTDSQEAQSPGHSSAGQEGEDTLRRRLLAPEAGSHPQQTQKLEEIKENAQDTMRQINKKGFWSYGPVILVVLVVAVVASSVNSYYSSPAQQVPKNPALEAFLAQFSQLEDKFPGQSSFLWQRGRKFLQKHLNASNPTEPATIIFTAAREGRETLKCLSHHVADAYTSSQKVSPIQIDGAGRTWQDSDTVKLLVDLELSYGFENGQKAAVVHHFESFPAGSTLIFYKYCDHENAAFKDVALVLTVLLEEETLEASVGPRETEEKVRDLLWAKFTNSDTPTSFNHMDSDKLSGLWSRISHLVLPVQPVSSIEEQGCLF
The nature of assay [6]: E. coli growth modulation, two-sided OD650, primary screen, E. coli filamentation project, strain DRC41, 24 h (AID 1093).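 Note: MC1000 strain lacking acrAB efflux and sulA so SOS filamentation is blocked; test concentration not given here.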 As to conditions: OD650, 24 h, higher = more signal, called active from +8 up or from −8 down.
A short description of assay [7]: small-molecule microarray binders of probe aLefty2, primary screen, biochemical, biotinylated probe, 635/667 nm fluorescence (AID 1094).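 Note: score merges spot fluorescence near 667 nm with spot signal-to-noise ratio.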 Particulars: higher = more signal.
The subject of assay [8] is Noggin (protein binding on small-molecule microarray). Kind of assay: Noggin binders on small-molecule microarray, primary screen, biochemical, 635/667 nm fluorescence (AID 1095).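 Note: score merges 667 nm feature fluorescence with signal to noise over triplicate slides.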 As to conditions: 635 nm fluorescence, higher = more signal.
The target in assay [9] is Neurogenic locus notch homolog protein 3 (Homo sapiens) (UniProt Q9UM47). Kind of assay: NOTCH3 binders on small-molecule microarray, primary screen, biochemical, 635/667 nm fluorescence (AID 1096). Particulars: NOTCH3 binding, 635 nm fluorescence, higher = more signal.
Neurogenic locus notch homolog protein 3 (Homo sapiens), sequence (Q9UM47 whole entry, looked up): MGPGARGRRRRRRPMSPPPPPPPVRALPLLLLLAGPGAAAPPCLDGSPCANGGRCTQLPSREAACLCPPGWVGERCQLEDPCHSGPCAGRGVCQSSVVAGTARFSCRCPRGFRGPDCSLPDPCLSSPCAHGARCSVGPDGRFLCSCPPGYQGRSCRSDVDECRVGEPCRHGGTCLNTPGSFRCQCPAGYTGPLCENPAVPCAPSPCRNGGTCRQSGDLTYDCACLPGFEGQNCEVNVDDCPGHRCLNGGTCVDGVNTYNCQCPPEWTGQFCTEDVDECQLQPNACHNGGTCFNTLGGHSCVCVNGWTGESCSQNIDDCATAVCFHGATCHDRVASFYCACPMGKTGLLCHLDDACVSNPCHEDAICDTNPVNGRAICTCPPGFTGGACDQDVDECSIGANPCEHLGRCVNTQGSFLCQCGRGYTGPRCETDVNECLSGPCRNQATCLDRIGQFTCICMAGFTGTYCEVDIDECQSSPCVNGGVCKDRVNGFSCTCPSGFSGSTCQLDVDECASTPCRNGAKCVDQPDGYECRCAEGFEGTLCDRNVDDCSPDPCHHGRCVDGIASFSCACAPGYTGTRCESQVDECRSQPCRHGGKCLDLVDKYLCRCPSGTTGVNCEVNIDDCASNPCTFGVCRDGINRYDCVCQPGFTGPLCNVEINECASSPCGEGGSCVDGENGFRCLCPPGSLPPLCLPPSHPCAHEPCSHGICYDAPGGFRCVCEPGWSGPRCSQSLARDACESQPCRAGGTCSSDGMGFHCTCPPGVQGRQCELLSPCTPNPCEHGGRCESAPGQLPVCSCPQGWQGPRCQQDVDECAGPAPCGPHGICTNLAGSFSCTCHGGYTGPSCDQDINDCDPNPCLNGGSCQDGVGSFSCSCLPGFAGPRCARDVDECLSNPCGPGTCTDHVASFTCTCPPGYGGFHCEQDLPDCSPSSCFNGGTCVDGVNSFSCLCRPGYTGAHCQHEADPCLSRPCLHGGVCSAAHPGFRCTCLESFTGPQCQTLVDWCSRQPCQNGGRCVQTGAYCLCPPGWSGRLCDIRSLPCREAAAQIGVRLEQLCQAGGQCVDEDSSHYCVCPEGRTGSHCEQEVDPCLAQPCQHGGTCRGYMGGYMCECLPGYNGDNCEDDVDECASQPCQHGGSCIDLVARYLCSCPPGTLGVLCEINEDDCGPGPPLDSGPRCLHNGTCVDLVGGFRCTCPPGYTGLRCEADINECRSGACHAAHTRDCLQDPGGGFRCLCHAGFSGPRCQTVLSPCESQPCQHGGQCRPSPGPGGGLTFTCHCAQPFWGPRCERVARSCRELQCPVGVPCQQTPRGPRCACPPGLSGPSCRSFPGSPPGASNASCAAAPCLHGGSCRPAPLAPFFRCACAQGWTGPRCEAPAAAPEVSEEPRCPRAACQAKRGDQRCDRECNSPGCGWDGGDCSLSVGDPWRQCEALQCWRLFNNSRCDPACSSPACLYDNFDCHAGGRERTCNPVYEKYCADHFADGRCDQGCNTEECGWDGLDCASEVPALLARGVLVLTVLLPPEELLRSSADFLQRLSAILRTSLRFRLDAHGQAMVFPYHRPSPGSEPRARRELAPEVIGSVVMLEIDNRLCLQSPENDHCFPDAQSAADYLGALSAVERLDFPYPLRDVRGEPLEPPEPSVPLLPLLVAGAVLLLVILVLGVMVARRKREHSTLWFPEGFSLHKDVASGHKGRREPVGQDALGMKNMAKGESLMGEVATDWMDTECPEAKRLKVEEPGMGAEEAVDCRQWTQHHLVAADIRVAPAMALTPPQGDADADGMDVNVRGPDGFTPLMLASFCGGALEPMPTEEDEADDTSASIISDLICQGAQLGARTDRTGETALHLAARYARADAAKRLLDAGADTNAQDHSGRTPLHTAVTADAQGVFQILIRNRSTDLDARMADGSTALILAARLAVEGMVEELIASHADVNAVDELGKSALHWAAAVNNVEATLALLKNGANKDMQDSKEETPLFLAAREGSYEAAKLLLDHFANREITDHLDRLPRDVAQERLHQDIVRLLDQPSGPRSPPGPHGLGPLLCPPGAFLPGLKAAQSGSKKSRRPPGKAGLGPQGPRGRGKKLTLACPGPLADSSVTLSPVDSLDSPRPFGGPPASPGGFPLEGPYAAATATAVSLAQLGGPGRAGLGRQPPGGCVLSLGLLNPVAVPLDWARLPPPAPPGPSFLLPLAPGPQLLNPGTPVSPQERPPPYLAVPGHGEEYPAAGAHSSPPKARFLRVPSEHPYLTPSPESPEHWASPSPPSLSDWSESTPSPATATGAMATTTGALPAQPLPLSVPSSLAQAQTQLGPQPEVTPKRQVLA
Assay [10] can be described thus: small-molecule microarray binders of probe aEGFR, primary screen, biochemical, biotinylated probe, 635/667 nm fluorescence (AID 1097).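 Note: probe is a biotinylated anti-EGFR antibody binding compounds printed on slides; score combines fluorescence near 667 nm and signal to noise of each spot.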 Particulars: higher = more signal.
Assay [11] relates to Plasmodium falciparum Sir2 (PF13_0152, Sir2A). The experiment in a line: pfSir2 binders on small-molecule microarrays, primary screen, biochemical, small-molecule microarray, 635 nm fluorescence (AID 1098).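 Note: score merges spot fluorescence intensity with its signal-to-noise ratio.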 As to conditions: small-molecule microarray binding, fluorescence 635 nm; higher = more signal.
The nature of assay [12]: small-molecule microarray binders of probe aDKK1, primary screen, biochemical, biotinylated probe, 635/667 nm fluorescence (AID 1099).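 Note: score merges 667nm spot fluorescence with signal to noise across triplicate slides; reference of the scale not given here.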 Particulars: higher = more signal.
The nature of assay [13]: small-molecule microarray binders of probe aCHRDL2, primary screen, biochemical, biotinylated probe, 635/667 nm fluorescence (AID 1100). As to conditions: higher = more signal.
A short description of assay [14]: splicing luciferase reporter signal modulators, primary screen, spliceosome inhibition project, cell-based, HEK293, splice +/- reporter (AID 1101).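 Note: HEK293 cells carrying a splicing-competent luciferase reporter gene; test concentration not given here.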 As to conditions: luminescence, 24 h, higher = more signal, called active from +8 up or from −8 down.
Assay [15] has as its target Fibroblast growth factor 10 (Homo sapiens) (UniProt O15520). Kind of assay: FGF10 binders on small-molecule microarrays, primary screen, biochemical, small-molecule microarray, 635 nm fluorescence (AID 1102). Particulars: FGF10 binding, fluorescence 635 nm, higher = more signal.
The test system of assay [16] is glycogen synthase kinase-3 (GSK3A per assay name; protocol says GSK3B). Kind of assay: GSK3 binders on small-molecule microarrays, primary screen, biochemical, small-molecule microarray, 635 nm fluorescence, GSK3A (AID 1103). Note: the record names both GSK3A and GSK3B. As to conditions: small-molecule microarray binding, fluorescence 635 nm; higher = more signal.
In assay [17] the target is Epidermal growth factor receptor (Homo sapiens) (UniProt P00533). Kind of assay: EGFR binders on small-molecule microarrays, primary screen, biochemical, small-molecule microarray, 635 nm fluorescence (AID 1104).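 Note: score merges 667 nm emission intensity with spot signal to noise over triplicate slides.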 Particulars: EGFR binding, higher = more signal.
Epidermal growth factor receptor (Homo sapiens), sequence (P00533 whole entry, looked up): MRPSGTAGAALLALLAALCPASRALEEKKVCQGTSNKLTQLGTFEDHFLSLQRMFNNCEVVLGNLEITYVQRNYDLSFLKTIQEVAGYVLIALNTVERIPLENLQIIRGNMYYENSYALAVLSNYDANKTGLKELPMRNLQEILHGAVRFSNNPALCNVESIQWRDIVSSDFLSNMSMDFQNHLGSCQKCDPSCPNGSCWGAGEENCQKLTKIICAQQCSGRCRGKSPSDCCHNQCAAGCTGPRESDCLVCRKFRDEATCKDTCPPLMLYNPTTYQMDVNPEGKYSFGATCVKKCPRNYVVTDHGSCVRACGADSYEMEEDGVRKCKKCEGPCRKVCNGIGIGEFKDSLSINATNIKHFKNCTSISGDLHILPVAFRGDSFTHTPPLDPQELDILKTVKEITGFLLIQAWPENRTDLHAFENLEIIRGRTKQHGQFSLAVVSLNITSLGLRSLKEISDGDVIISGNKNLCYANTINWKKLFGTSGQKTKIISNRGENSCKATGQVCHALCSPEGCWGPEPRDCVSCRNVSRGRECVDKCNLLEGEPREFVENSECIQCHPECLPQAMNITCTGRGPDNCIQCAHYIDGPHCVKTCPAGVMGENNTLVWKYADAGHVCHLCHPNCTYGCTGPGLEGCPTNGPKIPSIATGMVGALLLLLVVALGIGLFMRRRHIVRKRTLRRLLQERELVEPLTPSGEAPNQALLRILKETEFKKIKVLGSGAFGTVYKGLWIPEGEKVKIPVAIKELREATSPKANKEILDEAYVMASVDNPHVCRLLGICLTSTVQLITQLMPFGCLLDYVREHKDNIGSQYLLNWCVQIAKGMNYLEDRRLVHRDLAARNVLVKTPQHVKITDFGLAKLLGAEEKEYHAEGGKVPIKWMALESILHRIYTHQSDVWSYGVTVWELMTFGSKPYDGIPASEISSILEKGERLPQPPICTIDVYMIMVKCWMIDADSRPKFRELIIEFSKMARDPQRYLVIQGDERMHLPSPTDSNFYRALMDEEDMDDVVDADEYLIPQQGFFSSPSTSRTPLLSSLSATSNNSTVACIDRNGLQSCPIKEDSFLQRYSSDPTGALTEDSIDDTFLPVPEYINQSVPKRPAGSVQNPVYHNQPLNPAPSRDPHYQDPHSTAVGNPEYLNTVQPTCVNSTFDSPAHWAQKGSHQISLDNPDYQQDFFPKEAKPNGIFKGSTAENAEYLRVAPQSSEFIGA
The target of assay [18] is Follistatin-related protein 3 (Homo sapiens) (UniProt O95633). Kind of assay: FSTL3 binders on small-molecule microarrays, primary screen, biochemical, small-molecule microarray, 635 nm fluorescence (AID 1105).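 Note: score merges emission near 667 nm and signal to noise per printed spot across three slides.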 Particulars: FSTL3 binding, higher = more signal.
Follistatin-related protein 3 (Homo sapiens), sequence (O95633 whole entry, looked up): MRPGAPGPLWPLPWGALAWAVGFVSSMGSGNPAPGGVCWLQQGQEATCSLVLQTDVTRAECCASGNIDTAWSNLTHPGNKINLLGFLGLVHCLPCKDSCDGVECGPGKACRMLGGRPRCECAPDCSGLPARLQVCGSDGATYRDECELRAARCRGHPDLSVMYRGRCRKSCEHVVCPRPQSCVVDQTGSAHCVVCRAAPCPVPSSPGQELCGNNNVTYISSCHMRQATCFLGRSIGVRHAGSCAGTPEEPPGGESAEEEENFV
The target of assay [19] is Dickkopf-related protein 1 (Homo sapiens) (UniProt O94907). Kind of assay: DKK1 binders on small-molecule microarrays, primary screen, biochemical, small-molecule microarray, 635 nm fluorescence scan (AID 1106).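 Note: score merges emission near 667 nm with signal to noise over three replicate slides.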 Particulars: DKK1 binding, higher = more signal.
Dickkopf-related protein 1 (Homo sapiens), sequence (O94907 whole entry, looked up): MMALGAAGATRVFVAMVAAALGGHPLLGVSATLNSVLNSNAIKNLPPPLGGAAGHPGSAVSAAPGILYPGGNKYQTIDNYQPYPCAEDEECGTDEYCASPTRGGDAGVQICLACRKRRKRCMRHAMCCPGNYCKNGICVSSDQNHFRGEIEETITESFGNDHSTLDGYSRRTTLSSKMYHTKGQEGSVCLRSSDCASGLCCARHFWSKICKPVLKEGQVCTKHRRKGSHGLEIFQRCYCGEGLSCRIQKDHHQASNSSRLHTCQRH
In assay [20] the test system is Inhibin beta A chain (activin A). Kind of assay: INHBA (activin A) binders on microarrays, primary screen, biochemical, small-molecule microarray, 635 nm fluorescence scan (AID 1107).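 Note: mouse activin A protein probed at 4.33 µg/mL on printed slides; score merges bound-protein fluorescence near 667 nm with spot signal-to-noise.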 As to conditions: small-molecule microarray binding, higher = more signal.

The source made the active and inactive calls.

Fibroblast growth factor 10 (Homo sapiens), sequence (O15520 whole entry, looked up): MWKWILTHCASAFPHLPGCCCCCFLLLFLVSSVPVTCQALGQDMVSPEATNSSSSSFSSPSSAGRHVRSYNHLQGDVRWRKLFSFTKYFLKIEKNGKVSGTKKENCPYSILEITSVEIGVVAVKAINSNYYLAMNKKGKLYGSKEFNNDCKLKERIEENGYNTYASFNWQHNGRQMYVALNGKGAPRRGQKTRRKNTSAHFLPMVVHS

For the compound `O=C(CS)NCCCCCNC(=O)[C@H]1C[C@H]2C(=O)N3CCC[C@H]3C(=O)N2[C@H]1c1ccc(O)cc1`, the composite z-score in [1] was -0.183; in assay [5], 0.0874; in assay [7], -0.0961; in assay [8], 0.0529; in [9] it was -1.17; in [10] it was -0.184. For the same compound, the composite z-score is 0.203 in assay [11]; -0.18 in assay [12]; -0.196 in assay [13]; -0.0763 in assay [15]; -1.07 in assay [16]; 0.392 in assay [17]. The composite z-score is -0.47 in assay [18], 0.844 in [19] and 0.594 in [20]. Further, the z-score was -0.0414 (inactive) in assay [2]; -1.25 (inactive) in assay [3]; 0.0236 (inactive) in assay [4]; 1.62 (inactive) in assay [6]; -1.45 (inactive) in assay [14].
Turning to `O=C1O[C@@H](c2ccccc2)[C@@H](c2ccccc2)N2[C@@H](c3ccc(OCCO)cc3)[C@]3(C(=O)Nc4ccc(C#CCCO)cc43)[C@@H](C(=O)N3CCN(c4ncccn4)CC3)[C@H]12`, the composite z-score was 1.54 in [1]; 2.69 in assay [5]; -0.124 in assay [7]; 1.24 in assay [8]; 1.14 in [9]; -0.0828 in assay [10]. For the same compound, the composite z-score is 1.13 in assay [11]; 0.0868 in [12]; 0.319 in [13]; 1.19 in assay [15]; 0.935 in assay [16]; 0.16 in [17]. Moreover, the composite z-score in assay [18] worked out at 1.07; in assay [19], 0.116; in assay [20] it was 0.666. For the same compound, the z-score in assay [2] is 0.772 (inactive); in assay [3] it was 1.04 (inactive); in assay [4], 3.71 (inactive); in assay [6], 1.14 (inactive); in [14], 0.952 (inactive).
`CC(c1ccccc1)C(O)C1C=CC2C(=O)N(C)C(=O)C2N1N(c1ccccc1)c1ccccc1` (stereo not given): the composite z-score in assay [1] is 0.396; in [5] it was 1.65; in [7], 0.424; in assay [8], -0.959; in assay [9], 0.363; in assay [10], -0.0322. In addition, the composite z-score was 0.0872 in [11]; 1.01 in assay [12]; 1.2 in assay [13]; 0.234 in assay [15]; 0.187 in assay [16]; -0.451 in [17]. In addition, the composite z-score in assay [18] was 0.0656; in [19], -0.623; in assay [20] it was 1.41. Besides, the z-score in assay [2] is 0.414 (inactive); in assay [3], 0.184 (inactive); in [4], 1.27 (inactive); in [6] it was -1.1 (inactive); in assay [14] it was 1.05 (inactive).
Turning to `COc1cc(CO)cc(I)c1O[C@H]1C=C(C(=O)NCCO)C[C@@H](N(CC2CCCCC2)C(=O)c2cc3ccccc3oc2=O)[C@@H]1O`, the composite z-score in [1] was -0.449; in assay [5], 0.0986; in [7] it was -0.186; in assay [8] it was 0.606; in assay [9], -0.0481; in assay [10], -0.0656. Besides, the composite z-score in [11] was -0.375; in [12], -0.34; in assay [13], -0.293; in [15] it was 0.975; in assay [16] it was 0.0996; in [17] it was 0.6. Further, the composite z-score in [18] was found to be 0.797; in [19], 0.174; in assay [20], 0.14. Also, the z-score in [2] was 0.411 (inactive); in assay [3], -0.858 (inactive); in [4], -0.393 (inactive); in assay [6] it was 2.1 (inactive); in assay [14] it was -0.00607 (inactive).
Consider `CC(C)CN1C(=O)[C@@]2(Cc3ccccc31)c1ccccc1C(=O)N(C1CCCCC1)[C@H]2c1ccc(CO)cc1`, for which the composite z-score in assay [1] was 0.499; in [5], 2.01; in assay [7], -0.121; in assay [8], -0.901; in assay [9], -1.35; in [10] it was -0.179. Further, the composite z-score in assay [11] is -0.23; in assay [12], 0.262; in assay [13], 1.02; in assay [15] it was -0.706; in assay [16], -1.24; in [17], -0.894. For the same compound, the composite z-score is -1.34 in [18], -1.66 in assay [19] and 0.977 in assay [20]. Also, the z-score in [2] is -1.6 (inactive); in [3] it was -1.32 (inactive); in assay [4] it was -2.34 (inactive); in assay [6] it was 1.56 (inactive); in assay [14] it was -1.41 (inactive).
